Hits are enriched below; roughly 2.7% of the tested compounds scored in any of these assays.
MITF TRPM1 inh: inhibitors of MITF-driven TRPM1 promoter in melanoma cells; SK-MEL-5 TRPM1 promoter luciferase, 24 h; inhibition, % at 12.5 µM; actives 0.83% (n = 330,000);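 active = mean inhibition across replicates of 60% or more, whatever share of single replicates reaches that level; inconclusive = some that reach 60%, reason not given; inactive = mean inhibition across replicates below 60%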
KKLEB tox: reduces viability of KKLEB cystic fibrosis airway cells; KKLEB CF airway cells viability, ATPlite luminescence, overnight; hits give low values; cells stimulated with P. aeruginosa culture filtrate; activity change (cytotoxicity), % at 5 µM; actives 0.36% (n = 360,000); AID 602141;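 active = corrected activity change at or below -50% at 5 µM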
Shn3 inh set2: Schnurri-3 reporter inhibition in Clone20 osteoblasts; Clone20 osteoblast Shn3 3'UTR firefly luciferase, 24 h; inhibition, % at 12.5 µM; actives 0.52% (n = 360,000); AID 588674;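 active = mean inhibition of at least 75% with every replicate also reaching 75%; inconclusive = mean inhibition at least 75% but some replicate below; inactive = mean inhibition below 75%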;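 also: 0% = median of neutral control wells and 100% = pilot-screen positive control compound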
CF NFkB inh: blocks PAF-induced NF-kB reporter in cystic fibrosis cells; KKLEB NF-kB-GFP reporter, GFP fluorescence overnight; inhibition, % at 5 µM; actives 0.86% (n = 360,000); AID 588850;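 active = at least 50% inhibition at 5 µM, scaled per plate between neutral and stimulator controls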;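 also: PAF is a Pseudomonas aeruginosa culture filtrate used as stimulus; plate controls were PAF-stimulated DMSO wells for no effect and unstimulated DMSO wells for full effect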
HIF-2a inh: HIF-2a inhibition | 786-0 RCC cells HIF-2a reporter, luciferase luminescence, overnight | inhibition, % at 18.8 µM | actives 0.72% (n = 360,000) | AID 624352;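 active = inhibition of the luminescence signal of 40% or more relative to plate controls, in a single-dose primary screen at 18.75 µM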
Peg3 prom inh: Peg3 promoter activity inhibition | HeLa PEG-Prom luciferase reporter, luminescence, overnight | inhibition, % at 20 µM | actives 1.7% (n = 360,000);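 active = inhibition of at least 50% at 20 µM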
Active calls of the source: *; ? = inconclusive; · = no result shown; ! = a repeat was not active.

SMILES | MITF TRPM1 inh | KKLEB tox | Shn3 inh set2 | CF NFkB inh | HIF-2a inh | Peg3 prom inh
CCOc1ccc2nc3cc(NCc4ccc(OC)cc4)ccc3c(N)c2c1 | ? | -5.0 | ? | -22.1 | 21.0 | 92.7*
COc1ccc2nc(NC(=O)c3ccc([N+](=O)[O-])o3)sc2c1 | 13.8 | -20.8 | -15.3 | 65.8* | -136.3 | -25.4
COc1cc(NC(=O)c2cnc(N)o2)cc(C(=O)Nc2cccc(C(F)(F)F)c2)c1 | 33.7 | 0.9 | 32.3 | -1.3 | -67.1 | 55.5*!
COc1cc(/C=C2\COC/C(=C\c3cc(OC)c(OC)c(OC)c3)C2=O)cc(OC)c1OC | 92.1* | -67.2* | 96.1* | 93.3* | 92.7* | 105.2*
O=C1CCc2cc(S(=O)(=O)NC3CCCCC3)ccc2N1 | -8.1 | -1.5 | -0.5 | -13.0 | 7.7 | 103.3*
CS/C(=N\S(=O)(=O)c1ccccc1)c1ccccc1 | 7.9 | -0.2 | 12.7 | 10.9 | 13.1 | -0.7
CCOc1cc(C(=O)Nc2cc(C)ccn2)cc(OCC)c1OCC | -2.0 | 1.8 | 3.4 | -18.0 | 9.5 | 20.2
O=C(NCCc1c[nH]c2ccccc12)C(=O)c1c[nH]c2ccccc12 | -6.1 | -5.0 | 13.7 | -12.0 | -33.1 | -23.9
COc1ccc(N2CCN(c3nc(NCCc4ccc(OC)c(OC)c4)nc(OC)n3)CC2)cc1 | 6.0 | -18.1 | 12.2 | 8.4 | 7.0 | 66.6*
CCn1c(-c2ccccc2)csc1=Nc1ccc(S(=O)(=O)O)cc1 | 7.5 | 9.0 | 1.9 | 3.9 | 22.2 | 21.9
O=C(Nc1ccc(C(O)(C(F)(F)F)C(F)(F)F)cc1)c1ccc(Cl)c([N+](=O)[O-])c1 | 3.8 | -0.6 | 5.0 | 0.3 | -51.2 | 57.7*
N#C/C(=C/c1ccc(N2CCCCCC2)o1)c1ccc(F)cc1 | 11.2 | 1.5 | 63.7 | -9.8 | 70.6* | -48.3
Cc1cccnc1C(NC(=O)C1CCN(CCCc2ccccc2)CC1)c1ccc(Cl)cc1 (stereo unspecified) | · | -27.1 | -16.8 | 31.3 | 7.1 | 12.7
Nc1c(C(=O)Nc2ccc(S(=O)(=O)N3CCCC3)cc2)sc2nc3ccc(OC(F)(F)F)cc3cc12 | 82.6* | -36.6 | 61.3 | 35.2 | -129.4 | -35.9
COc1ccc(-c2cc(-c3cccnc3)c(C#N)c(N)n2)cc1 | 13.8 | -4.0 | -24.0 | 2.3 | 8.9 | 4.7
CCOC(=O)N1CCN(C(=O)c2cc(-c3ccc(OCC)cc3)nc3ccccc23)CC1 | -7.5 | -75.0* | -7.4 | 10.4 | -278.7 | -63.5
CC(SC(=S)N1CCOCC1)C(=O)O (stereo unspecified) | 5.1 | -8.7 | 5.8 | 18.8 | 9.3 | 14.6
O=C1c2cc(Cl)ccc2-c2c(O)cc(Cl)cc21 | 10.4 | -21.1 | 37.2 | 4.9 | -79.3 | 74.8*
CC1(C(=O)N2Cc3ccccc3C2)CCN1C(=O)Cc1ccccc1 (stereo unspecified) | · | 8.2 | -6.8 | -0.2 | 4.7 | 2.7
CCOc1ccc(-n2c(-c3ccccc3)c[n+]3c2CCC3)cc1 | 32.5 | -9.0 | 84.4* | 6.4 | 9.8 | 2.2
CC12CCC(CC1O)C2C(=O)O (stereo unspecified) | · | -3.2 | -8.7 | -18.5 | 11.8 | 15.8
N=C1S/C(=C\c2ccc(-c3cccc(Cl)c3)o2)C(=O)N1c1nccs1 | 48.3 | 11.7 | ? | -59.3 | 1.1 | 104.5*
C=CCNC(=O)CSc1nnc(-c2ccccc2Br)n1-c1cccc(C(F)(F)F)c1 | 4.2 | 8.5 | -1.7 | 5.0 | 0.3 | 51.9*
CSC1SCC2C(=O)N(C)C(C(C)C)C(=O)OCC(NC(=O)c3cnc4ccccc4n3)C(=O)NC(C)C(=O)N(C)C1C(=O)N(C)C(C(C)C)C(=O)OCC(NC(=O)c1cnc3ccccc3n1)C(=O)NC(C)C(=O)N2C (stereo unspecified) | 45.8 | -37.1 | 94.1* | 95.7* | 63.2* | 99.0*
Cc1cc(C)c(S(=O)(=O)/N=C2/C=C(SCC(=O)O)C(=O)c3ccccc32)cc1C | 50.6 | -4.2 | 21.7 | 55.8* | 1.7 | 1.9
SMILES | MITF TRPM1 inh | KKLEB tox | Shn3 inh set2 | CF NFkB inh | HIF-2a inh | Peg3 prom inh
Cc1cc(C(=O)COc2cccnc2[N+](=O)[O-])c(C)n1Cc1ccco1 | -10.2 | 5.6 | 23.5 | 4.1 | 13.1 | -52.6
CCOC(=O)NNC(=O)CCn1c2c(c3ccccc31)CCCC2 | -7.8 | -2.5 | -5.6 | 62.2* | 23.6 | 9.9
COc1ccc(C(=O)C(C)OC(=O)C2CC3CCCC(C2)C3=O)cc1 (stereo unspecified) | · | 1.0 | -2.2 | 5.4 | -7.7 | -3.4
Cc1ccc(S(=O)(=O)Oc2ccccc2/C=N/NC(=O)c2nn(C)cc2[N+](=O)[O-])cc1 | -3.2 | -6.9 | -8.2 | 4.9 | -3.0 | -4.4
CCOc1ccc2c(c1)C(C)=CC(C)(C)N2S(=O)(=O)c1ccc(C)cc1 | 74.9* | -21.8 | 78.5 | 60.9* | 39.2 | 19.9
CC(C)NC(=O)Nc1nnc([C@H]2C[C@H](O)[C@@H](CO)O2)s1 | · | 6.2 | 16.7 | 14.1 | 8.4 | 0.5
COc1ncc(-c2ccc(N3C(c4ccc([N+](=O)[O-])cc4)=Cc4ccccc4C3CC(C)=O)cc2)cn1 (stereo unspecified) | · | · | · | · | 8.5 | ·
CC/C(=C/c1ccccc1)c1cccc2[nH]c3c(OC)cccc3c12 | 9.5 | -10.7 | 85.7* | 13.5 | -11.9 | -9.7
CCCCCCCCCCn1c2c(c(=N)c3c1CCC3)CCC2 | 80.7* | -63.7* | 70.5 | 58.8* | 63.8* | 97.6*
C#CCOCCOCCOCCNc1nc(N2CCN(C(=O)CCCCCCCCCCNC(=O)Cn3cc(C[C@@H](C)O)nn3)CC2)nc(N2CCN(C(=O)CCCCCCCCCCNC(=O)[C@@H]([C@H](C)CC)n3cc(CCCCCN)nn3)CC2)n1 | 98.8* | -40.3 | 20.0 | 20.2 | 0.6 | 101.2*
CCOC(=O)c1[nH]c2ccc(OC)cc2c1NC(=O)CN1CCC2(CC1)OCCO2 | -10.6 | 3.9 | -7.6 | -0.2 | 9.2 | 17.3
N#Cc1c2ccc([N+](=O)[O-])cc2[n+]([O-])n1-c1ccccc1 | 89.9* | -38.2 | 31.5 | -23.8 | -16.4 | 100.2*
O=C1c2ccccc2C2=Nc3ccccc3SC(c3cccc(F)c3)C12 (stereo unspecified) | -0.5 | -18.0 | 18.3 | 31.3 | 28.1 | 57.9*
S=C(SSC(=S)N1CCOCC1)N1CCOCC1 | · | 1.1 | 89.6* | 4.5 | 0.7 | 4.9
Clc1ccc(CSc2nc3ccncc3[nH]2)cc1 | -25.1 | -58.7* | -46.5 | -4.4 | -126.0 | -137.1
COc1ccc(/C=C2\SC(=S)N(CCCC(=O)N3CCCCC3CCO)C2=O)cc1 (stereo unspecified) | 25.2 | -12.5 | 8.4 | 14.2 | 83.5* | 33.5
Cc1ccc(O)c(-c2cc(C(=O)Nc3ccc(S(=O)(=O)N4CC(C)OC(C)C4)cc3)[nH]n2)c1 (stereo unspecified) | 2.4 | 9.2 | 63.0 | -5.0 | -3.6 | 54.5*
CCOc1ccc(Nc2cc(C)c3ccccc3n2)cc1 | -137.9 | -4.2 | -69.5 | -1.0 | -231.9 | -319.9
COc1ccc(CN2C[C@@H](CO)O[C@@H](n3cnc4c(NCCN(C)C)ncnc43)C2)cc1 | · | 7.8 | -6.9 | 7.7 | 9.1 | 0.4
COc1ccc(C(=O)N2CCCC(c3cc(C(=O)Nc4ccccc4)no3)C2)cc1 (stereo unspecified) | · | -2.7 | -36.5 | 1.8 | -217.6 | -105.4
COc1ccc(CN(C(=O)CSc2nnc(-c3ccc(F)cc3)o2)c2ccc(F)cc2)cc1 | 6.2 | -1.1 | 88.2* | 9.0 | -13.3 | -8.7
